Measurements published in PubChem BioAssay (EPA / NIEHS).
The source made the active and inactive calls. Rule for the calls: active = hit-call score of the fitted dose curve at least 0.9, where 1 is the maximum; inactive = score below 0.9.

Legend:
[1] = BSK_hDFCGF_SRB: Viability Assessment in the BioMAP Diversity Plus: hDFCGF Assay (AID 2283061); conditions: primary human foreskin fibroblasts;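 note: cells exposed to compound for 24 h before the read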
How it was run: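 Human foreskin primary fibroblasts were treated with compound and assessed 24 h after dosing. Total protein was measured by sulforhodamine B staining (0.1% SRB after 10% TCA fixation, 560 nm read) as a cytotoxicity marker, with bidirectional fitting against DMSO baseline.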

[2] = read-out: TIMP metallopeptidase inhibitor 1 (TIMP1), TIMP1 (gene 7076); assay: BSK_hDFCGF_TIMP1: BioMAP Diversity Plus: hDFCGF Assay for TIMP metallopeptidase inhibitor 1 (TIMP1) Biomarker Activity (AID 2283062); conditions: primary human foreskin fibroblasts; actives raise or lower the signal
How it was run: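 Primary human foreskin fibroblasts in the hDFCGF system were dosed with compound for 24 h, then TIMP-1 was measured by ELISA. Activity was fitted bidirectionally relative to DMSO control; parallel SRB staining assessed cytotoxicity.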

[3] = read-out: Monokine induced gamma interferon (MIG), CXCL9 (gene 4283); assay: BSK_hDFCGF_MIG: BioMAP Diversity Plus: hDFCGF Assay for Monokine induced gamma interferon (MIG) Biomarker Activity (AID 2283063); conditions: primary human foreskin fibroblasts; actives raise or lower the signal
How it was run: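 ELISA read-out of MIG from primary human dermal fibroblasts 24 h post-dosing. Gain or loss of signal fitted bidirectionally, DMSO as baseline.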

[4] = read-out: Matrix Metallopeptidase 1 (MMP1), MMP1 (gene 4312); assay: BSK_hDFCGF_MMP1: BioMAP Diversity Plus: hDFCGF Assay for Matrix Metallopeptidase 1 (MMP1) Biomarker Activity (AID 2283064); conditions: primary human foreskin fibroblasts; actives raise or lower the signal
How it was run: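 ELISA read-out of MMP1 from human foreskin fibroblasts (primary skin cells), 24 h post-dose. Gain or loss of signal was fitted bidirectionally versus DMSO negative control; cytotoxicity was checked by SRB in parallel cultures.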

[5] = read-out: Vascular cell adhesion molecule 1 (VCAM1), VCAM1 (gene 7412); assay: BSK_hDFCGF_VCAM1: BioMAP Diversity Plus: hDFCGF Assay for Vascular cell adhesion molecule 1 (VCAM1) Biomarker Activity (AID 2283065); conditions: primary human foreskin fibroblasts; actives raise or lower the signal;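 for AC50: VCAM-1 protein level quantified by ELISA after 24 h chemical exposure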
How it was run: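 Primary human foreskin fibroblasts (hDFCGF system) were dosed with chemical and VCAM-1 was measured by ELISA 24 h later. Bidirectional curve fitting used DMSO as negative control and activity baseline.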

[6] = read-out: Plasminogen activator inhibitor-1 (PAI1), SERPINE1 (gene 5054); assay: BSK_hDFCGF_PAI1: BioMAP Diversity Plus: hDFCGF Assay for Plasminogen activator inhibitor-1 (PAI1) Biomarker Activity (AID 2283066); conditions: primary human foreskin fibroblasts; actives raise or lower the signal
How it was run: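 ELISA readout of PAI-1 from primary human skin fibroblast cultures, 24 h after compound addition. Gain or loss of signal was fitted bidirectionally against DMSO baseline.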

[7] = read-out: Intercellular Adhesion Molecule 1 (ICAM1), ICAM1 (gene 3383); assay: BSK_KF3CT_ICAM1: BioMAP Diversity Plus: KF3CT Assay for Intercellular Adhesion Molecule 1 (ICAM1) Biomarker Activity (AID 2283067); conditions: primary human keratinocytes with fibroblasts; actives raise or lower the signal
How it was run: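 Human keratinocyte plus foreskin fibroblast primary co-culture was exposed to chemical for 24 h. ICAM-1 was then quantified by ELISA, and the data were fit bidirectionally against DMSO as the negative control and baseline.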

[8] = read-out: Interferon-gamma inducible Protein 10 (IP10), CXCL10 (gene 3627); assay: BSK_KF3CT_IP10: BioMAP Diversity Plus: KF3CT Assay for Interferon-gamma inducible Protein 10 (IP10) Biomarker Activity (AID 2283068); conditions: primary human keratinocytes with fibroblasts; actives raise or lower the signal
How it was run: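 In a primary skin co-culture of keratinocytes and fibroblasts, IP-10 is quantified by ELISA at 24 h after dosing. SRB staining of parallel wells monitors overt toxicity. Curves are fitted both directions against DMSO.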

[9] = BSK_KF3CT_SRB: Viability Assessment in the BioMAP Diversity Plus: KF3CT Assay (AID 2283069); conditions: primary human keratinocytes with fibroblasts
How it was run: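 SRB read-out at 560 nm (0.1% stain, TCA-fixed cells) gauges overt cytotoxicity in a human skin keratinocyte–fibroblast co-culture 24 h post-dosing. Signal change was fitted bidirectionally relative to DMSO control.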

[10] = read-out: Interleukin-1 alpha (IL1a), IL1A (gene 3552); assay: BSK_KF3CT_IL1a: BioMAP Diversity Plus: KF3CT Assay for Interleukin-1 alpha (IL1a) Biomarker Activity (AID 2283070); conditions: primary human keratinocytes with fibroblasts; actives raise or lower the signal
How it was run: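 Primary skin co-culture (keratinocytes, foreskin fibroblasts), 24 h exposure; ELISA for IL-1a; bidirectional curve fit vs DMSO.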

[11] = read-out: TIMP metallopeptidase inhibitor 2 (TIMP2), TIMP2 (gene 7077); assay: BSK_KF3CT_TIMP2: BioMAP Diversity Plus: KF3CT Assay for TIMP metallopeptidase inhibitor 2 (TIMP2) Biomarker Activity (AID 2283071); conditions: primary human keratinocytes with fibroblasts; actives raise or lower the signal
How it was run: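 ELISA readout of TIMP-2 in keratinocyte plus foreskin fibroblast co-cultures (human skin primary cells), 24 h post-dose. Gain or loss of signal fitted relative to DMSO.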

[12] = read-out: Transforming growth factor beta 1 (TGFb1), TGFB1 (gene 7040); assay: BSK_KF3CT_TGFb1: BioMAP Diversity Plus: KF3CT Assay for Transforming growth factor beta 1 (TGFb1) Biomarker Activity (AID 2283072); conditions: primary human keratinocytes with fibroblasts; actives raise or lower the signal
How it was run: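 Read-out: ELISA for TGF-b1 in keratinocyte/foreskin fibroblast human skin co-culture, 24 h after dosing; bidirectional curve fit vs DMSO baseline; gain or loss of signal scored.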

[13] = read-out: C-C motif chemokine 2 (Homo sapiens) (UniProt P13500); assay: BSK_KF3CT_MCP1: BioMAP Diversity Plus: KF3CT Assay for Monocyte Chemoattractant Protein 1 (MCP1/CCL2) Biomarker Activity (AID 2283073); conditions: primary human keratinocytes with fibroblasts; actives raise or lower the signal
How it was run: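 Human keratinocyte plus foreskin fibroblast primary co-culture exposed to chemical for 24 h. MCP-1 levels measured by ELISA. Bidirectional curve fitting relative to DMSO negative control as baseline.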

[14] = read-out: Matrix Metallopeptidase 9 (MMP9), MMP9 (gene 4318); assay: BSK_KF3CT_MMP9: BioMAP Diversity Plus: KF3CT Assay for Matrix Metallopeptidase 9 (MMP9) Biomarker Activity (AID 2283074); conditions: primary human keratinocytes with fibroblasts; actives raise or lower the signal;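 for AC50: MMP9 protein level quantified by ELISA in the co-culture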
How it was run: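 ELISA read-out of MMP-9 at 24 h post-dosing in a co-culture of human skin keratinocytes and foreskin fibroblasts. Gain or loss of signal was fitted in both directions against DMSO.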

[15] = read-out: urokinase plasminogen activator (uPA), PLAU (gene 5328); assay: BSK_KF3CT_uPA: BioMAP Diversity Plus: KF3CT Assay for urokinase plasminogen activator (uPA) Biomarker Activity (AID 2283075); conditions: primary human keratinocytes with fibroblasts; actives raise or lower the signal
How it was run: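 Skin co-culture (keratinocytes + foreskin fibroblasts), human primary; 24 h post-dose; uPA by ELISA; gain/loss fit vs DMSO baseline.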

[16] = read-out: E-selectin (Homo sapiens) (UniProt P16581); assay: BSK_LPS_Eselectin: BioMAP Diversity Plus: LPS Assay for Eselectin Biomarker Activity (AID 2283077); conditions: primary human HUVEC with PBMC; actives raise or lower the signal
How it was run: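 Human umbilical vein endothelial cells co-cultured with peripheral blood mononuclear cells under LPS stimulation; E-selectin measured by ELISA 24 h after chemical dosing. Activity fitted bidirectionally against DMSO as negative control and baseline.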

[17] = read-out: Interleukin-8 (IL8), CXCL8 (gene 3576); assay: BSK_LPS_IL8: BioMAP Diversity Plus: LPS Assay for Interleukin-8 (IL8) Biomarker Activity (AID 2283078); conditions: primary human HUVEC with PBMC; actives raise or lower the signal
How it was run: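 Human umbilical vein endothelial cells co-cultured with PBMC were stimulated with LPS; IL-8 levels were measured by ELISA 24 h after chemical dosing. Activity was fitted bidirectionally against DMSO as negative control and baseline.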

[18] = BSK_LPS_SRB: Viability Assessment in the BioMAP Diversity Plus: LPS Assay (AID 2283079); conditions: primary human HUVEC with PBMC;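 note: total protein by sulforhodamine B absorbance as a cytotoxicity measure; measured one day after compound addition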
How it was run: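 Human umbilical vein endothelial cells co-cultured with PBMC (LPS system) were dosed for 24 h. Total protein was stained with 0.1% sulforhodamine B after 10% TCA fixation, read at 560 nm, and fitted bidirectionally against DMSO baseline.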

[19] = read-out: Interleukin-1 alpha (IL1a), IL1A (gene 3552); assay: BSK_LPS_IL1a: BioMAP Diversity Plus: LPS Assay for Interleukin-1 alpha (IL1a) Biomarker Activity (AID 2283080); conditions: primary human HUVEC with PBMC; actives raise or lower the signal
How it was run: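 Human umbilical vein endothelial cells co-cultured with peripheral blood mononuclear cells were LPS-stimulated and exposed to test chemicals for 24 h. IL-1 alpha was quantified by ELISA, with bidirectional curve fitting against DMSO as the negative control and baseline.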

CD40, CD40 (gene 958) = assay: BSK_LPS_CD40: BioMAP Diversity Plus: LPS Assay for CD40 Biomarker Activity (AID 2283076); conditions: primary human HUVEC with PBMC; actives raise or lower the signal
How it was run: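 Primary human umbilical vein endothelial cells co-cultured with peripheral blood mononuclear cells, LPS-stimulated, were dosed with chemical and read 24 h later. CD40 levels were measured by ELISA and fitted bidirectionally against DMSO as negative control and baseline.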

Measured: AC50

E-selectin (Homo sapiens), sequence (P16581 whole entry, looked up): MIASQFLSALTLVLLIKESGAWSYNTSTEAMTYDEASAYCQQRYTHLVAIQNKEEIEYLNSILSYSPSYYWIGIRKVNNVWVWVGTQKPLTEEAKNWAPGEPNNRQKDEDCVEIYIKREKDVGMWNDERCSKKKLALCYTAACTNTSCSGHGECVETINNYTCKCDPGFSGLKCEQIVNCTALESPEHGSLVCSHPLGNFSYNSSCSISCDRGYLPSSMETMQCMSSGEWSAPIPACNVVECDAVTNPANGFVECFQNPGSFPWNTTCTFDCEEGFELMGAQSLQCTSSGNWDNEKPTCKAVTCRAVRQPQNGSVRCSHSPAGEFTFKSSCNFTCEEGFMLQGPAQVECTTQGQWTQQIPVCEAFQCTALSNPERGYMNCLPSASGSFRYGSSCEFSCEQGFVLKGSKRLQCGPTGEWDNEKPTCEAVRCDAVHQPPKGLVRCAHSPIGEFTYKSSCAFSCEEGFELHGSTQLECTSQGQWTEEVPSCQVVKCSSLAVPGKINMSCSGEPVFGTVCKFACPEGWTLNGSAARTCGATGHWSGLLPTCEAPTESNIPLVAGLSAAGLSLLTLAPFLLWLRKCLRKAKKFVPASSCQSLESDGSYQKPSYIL

C#C[C@]1(O)CC[C@H]2[C@@H]3CCC4=Cc5oncc5C[C@]4(C)[C@H]3CC[C@@]21C
active: [5] 20 µM | [11] 3.28 µM | [14] 3.97 µM | [18] 6.65 µM
not listed: CD40, CD40 (gene 958)
inactive: all other assays above

Nc1cc([N+](=O)[O-])ccc1Cl
not listed: CD40, CD40 (gene 958)
inactive: all other assays above

CC(=O)O[C@]1(C(C)=O)CC[C@H]2[C@@H]3C[C@H](C)C4=CC(=O)CC[C@]4(C)[C@H]3CC[C@@]21C
active: [8] 2.55 µM
not listed: CD40, CD40 (gene 958)
inactive: all other assays above

CN(CCOc1ccc(CC2SC(=O)NC2=O)cc1)c1ccccn1 (stereo not drawn)
active: [10] 0.582 µM | [12] 0.016 µM | [14] 3.97 µM | [15] 0.016 µM | CD40, CD40 (gene 958) 13 µM
inactive: all other assays above

C=C[Si](OCC)(OCC)OCC
not listed: [3] | CD40, CD40 (gene 958)
inactive: all other assays above

BrC1CCC(Br)C(Br)CCC(Br)C(Br)CCC1Br (stereo not drawn)
active: [1] 1.5 µM | [5] 4.68 µM | [6] 1.37 µM | [8] 4.53 µM | [11] 1.53 µM | [14] 4.72 µM | [15] 4.69 µM | [18] 4.63 µM | [19] 4.58 µM
inactive: [2] | [4] | [7] | [9] | [10] | [12] | [13] | [16] | [17]
